Compound activity deposited in PubChem by several laboratories.
GRK2 aptamer HTS = blocks RNA aptamer binding to human GRK2. bead flow cytometry, FAM-aptamer displacement from GRK2. inhibition of aptamer binding, % at 10 µM. 330,000 tested, 0.59% active;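 active = inhibition of aptamer binding above 40%, roughly 3 SD of noise, on plates passing a quality check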;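 also: median bead fluorescence of bound FAM aptamer so fluorescent compounds give negative values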
TLR4-MyD88 BLA = TLR4-MyD88 interaction inhibition in cells | AID 861 | O00206+Q99836 | inhibition, % at 8.4 µM | HeLa CL3-4 TLR4/MyD88 BLA complementation, FRET ratio | 200,000 tested, 0.18% active; in the data active = inhibition above about 25%
TMEM16A act = activates or potentiates the mouse TMEM16A chloride channel; Q8BHY3; HEK293 TMEM16A/YFP-H148Q/I152L, iodide quench fluorescence; active compounds read low; B-score at 10 µM; 340,000 tested, 0.3% active; AID 623877;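 active = fluorescence-ratio B-score plate-corrected deviation score at least 3 library SD below zero, with starting fluorescence score within 5 deviations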;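 also: channel opened by trigger with iodide after compound preincubation; score built on the fluorescence ratio of max minus min over baseline; more negative score means more quench and so TMEM16A activation or potentiation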
TLR9-MyD88 inh = inhibitors of human TLR9-MyD88 binding; Q9NR96+Q99836; CHO BLA complementation TLR9-MyD88, CCF4 FRET ratio; inhibition, % at 4.98 µM; 340,000 tested, 0.21% active;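 active = inhibition above the mean over all tested compounds plus 3 SD, cut at about 21% in these data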
ANO1 block = inhibitors of mouse TMEM16A calcium-activated chloride channel; HEK293 TMEM16A/YFP iodide influx fluorescence, ionomycin; normalized B-score (activity score, 25-100; higher = stronger inhibition) at 10 µM; 310,000 tested, 1.2% active;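 active = ratio plate-corrected score three or more library SD toward inhibition, starting fluorescence score within five deviations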;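 also: score derived from kinetic fluorescence span divided by baseline fluorescence per well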
NOD2-RIPK2 inh = inhibitors of human NOD2-RIPK2 interaction | inhibition, % at 4.98 µM | CHO BLA complementation NOD2-RIPK2, CCF4 ratio | AID 624267 | 360,000 tested, 0.38% active; in the data active = inhibition above about 21%
A number is an active result. In the library only some 2.2% were active in any assay of this set; here they are far more common.

What do the screens show for `Cc1cc(C)c(O)c(-c2cc(C(=O)Nc3ccc(S(=O)(=O)N4CCOCC4)cc3)[nH]n2)c1`?
GRK2 aptamer HTS: inactive; TLR4-MyD88 BLA: inactive; TMEM16A act: inactive; TLR9-MyD88 inh: inactive; ANO1 block: 25; NOD2-RIPK2 inh: inactive

What do the screens show for `COc1ccc(-c2n[nH]c(C(F)(F)F)c2-c2cc3ccccc3o2)c(O)c1`?
GRK2 aptamer HTS: inactive; TLR4-MyD88 BLA: inactive; TMEM16A act: inactive; TLR9-MyD88 inh: inactive; ANO1 block: 100; NOD2-RIPK2 inh: inactive

What do the screens show for `COc1ccc(-n2c(SCC(N)=O)nc3sc4c(c3c2=O)CCC4)cc1`?
GRK2 aptamer HTS: inactive; TLR4-MyD88 BLA: inactive; TMEM16A act: inactive; TLR9-MyD88 inh: inactive; ANO1 block: inactive; NOD2-RIPK2 inh: inactive

Results for CCOc1ccc(NS(=O)(=O)c2ccc(C(=O)N3CCCC(C)C3)cc2)cc1 (stereo unspecified) ?
GRK2 aptamer HTS: inactive; TMEM16A act: inactive; TLR9-MyD88 inh: inactive; ANO1 block: 100; NOD2-RIPK2 inh: inactive

How did CCOc1ccc(-c2cc(C(=O)NC3CCCCC3)[nH]n2)c(C)c1 do in these assays?
NOD2-RIPK2 inh: inactive

Results for COc1ccc(NC(=O)CCNS(=O)(=O)c2ccccc2F)cc1S(N)(=O)=O ?
GRK2 aptamer HTS: inactive; TMEM16A act: inactive; TLR9-MyD88 inh: inactive; ANO1 block: inactive; NOD2-RIPK2 inh: inactive

How did O=C1NC2(CCCCO2)CO1 (stereo unspecified) do in these assays?
GRK2 aptamer HTS: inactive; TMEM16A act: -11; TLR9-MyD88 inh: inactive; ANO1 block: inactive; NOD2-RIPK2 inh: inactive

Results for Cc1cc(/C=N/n2cnnc2)c(C)n1-c1ccc(Cl)cc1 ?
GRK2 aptamer HTS: inactive; TLR4-MyD88 BLA: inactive; TMEM16A act: inactive; TLR9-MyD88 inh: inactive; ANO1 block: inactive; NOD2-RIPK2 inh: inactive

How did Cc1ccc(NC(=O)CSc2n[nH]c(-c3ccncc3)n2)cc1C do in these assays?
GRK2 aptamer HTS: inactive; TLR4-MyD88 BLA: inactive; TMEM16A act: inactive; TLR9-MyD88 inh: inactive; ANO1 block: inactive; NOD2-RIPK2 inh: inactive

What do the screens show for `O=C(NCc1ccncc1)C1COc2ccccc2O1` (stereo unspecified)?
GRK2 aptamer HTS: inactive; TLR4-MyD88 BLA: inactive; TMEM16A act: inactive; TLR9-MyD88 inh: inactive; ANO1 block: inactive; NOD2-RIPK2 inh: inactive

How did COC(=O)c1ccc(C(C(=O)NC2CCCCC2)N(Cc2ccccc2)C(=O)Cc2cccs2)cc1 (stereo unspecified) do in these assays?
GRK2 aptamer HTS: inactive; TLR4-MyD88 BLA: inactive; TMEM16A act: inactive; TLR9-MyD88 inh: inactive; ANO1 block: inactive; NOD2-RIPK2 inh: inactive

How did c1ccc2[nH]c(CN3CCOCC3)nc2c1 do in these assays?
GRK2 aptamer HTS: inactive; TLR4-MyD88 BLA: inactive; TMEM16A act: inactive; TLR9-MyD88 inh: inactive; ANO1 block: inactive; NOD2-RIPK2 inh: inactive

What do the screens show for `O=S(=O)(c1cccc(NC(=S)Nc2ccc(Br)cc2Cl)c1)N1CCOCC1`?
GRK2 aptamer HTS: inactive; TLR4-MyD88 BLA: inactive; TMEM16A act: inactive; TLR9-MyD88 inh: inactive; ANO1 block: inactive; NOD2-RIPK2 inh: inactive

What do the screens show for `Cc1[nH]n(-c2ccc(Cl)cc2)c(=O)c1/C=N/c1nnc(-c2ccccc2)s1`?
GRK2 aptamer HTS: inactive; TLR4-MyD88 BLA: inactive; TMEM16A act: inactive; TLR9-MyD88 inh: inactive; ANO1 block: 25; NOD2-RIPK2 inh: inactive

What do the screens show for `Cc1ccc(C(=O)CSC2=C(C#N)C(c3ccco3)CC(=O)N2)c(C)c1` (stereo unspecified)?
GRK2 aptamer HTS: inactive; TLR4-MyD88 BLA: inactive; TMEM16A act: inactive; TLR9-MyD88 inh: inactive; ANO1 block: 25; NOD2-RIPK2 inh: inactive

How did O=C1CC2(CCN1)CCN(Cc1ccccc1)CC2 do in these assays?
TMEM16A act: inactive; TLR9-MyD88 inh: inactive; NOD2-RIPK2 inh: inactive

Results for Fc1ccc(Cn2ccc(-c3cnc(-c4ccccc4)s3)n2)cc1 ?
GRK2 aptamer HTS: inactive; TLR4-MyD88 BLA: inactive; TMEM16A act: inactive; TLR9-MyD88 inh: inactive; ANO1 block: 100; NOD2-RIPK2 inh: inactive

What do the screens show for `O=C(c1ccc(-c2ccccc2)cc1)C1CCCN(Cc2ccncc2)C1` (stereo unspecified)?
GRK2 aptamer HTS: inactive; TLR4-MyD88 BLA: inactive; TMEM16A act: inactive; TLR9-MyD88 inh: inactive; ANO1 block: 100; NOD2-RIPK2 inh: inactive

What do the screens show for `CC(C)C[C@H]1CN=C(Nc2ccccc2)N1CC1CCC(C(C)(C)C)CC1` (stereo partly specified)?
GRK2 aptamer HTS: inactive; TMEM16A act: inactive; TLR9-MyD88 inh: inactive; ANO1 block: 100; NOD2-RIPK2 inh: inactive
